“And” between values parts separate entries of the source, which are not always exact repeats. Identical values can stand only once. Hit rate of the full screen: of about 4,300 compounds, about 60 (1%) were called active.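 The calls were made as follows: active = inhibition of labelled peptide binding to the formyl peptide receptor of at least 65%; inactive = the rest.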 This excerpt belongs to a sample that is enriched for actives.
target: fMet-Leu-Phe receptor (Homo sapiens) (UniProt P21462); experiment: FPR binders displacing fluorescent formyl peptide, primary screen, U937-FPR cells, fMLFK-FITC, flow cytometry (AID 362); settings: fMLFK-FITC displacement; hits give high values, concentration not given here;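 as to inhibition: plate controls were buffer control wells for no effect and unlabeled fMLFF blocking peptide for full effect; higher means less cell fluorescence so more probe displaced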
Sequence (P21462 whole entry, looked up): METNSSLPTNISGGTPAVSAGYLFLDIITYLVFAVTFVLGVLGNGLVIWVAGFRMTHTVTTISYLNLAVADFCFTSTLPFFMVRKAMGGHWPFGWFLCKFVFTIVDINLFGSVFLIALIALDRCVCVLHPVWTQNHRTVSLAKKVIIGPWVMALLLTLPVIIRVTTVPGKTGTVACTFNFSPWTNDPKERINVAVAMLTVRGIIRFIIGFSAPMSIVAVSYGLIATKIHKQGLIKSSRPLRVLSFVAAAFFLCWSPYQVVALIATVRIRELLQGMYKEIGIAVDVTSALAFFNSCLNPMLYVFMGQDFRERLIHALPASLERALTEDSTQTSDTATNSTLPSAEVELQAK

Compound | inhibition
CCCOC(=O)c1c(NC(=O)C2CCCCC2C(=O)O)sc(C)c1C (configuration not stated) | 35.7% (inactive)
CC1=C(C)C/S(=N\S(=O)(=O)c2ccccc2)N(S(=O)(=O)c2ccccc2)C1 (configuration not stated) | 103% (active)
COc1cc(C2C(C(=O)OC3CCCCC3)=C(C)NC3=C2C(=O)CC(C)(C)C3)cc(Cl)c1O (configuration not stated) | 10.9% (inactive)
CC(C)c1ccc(C2C3=C(CC(C)(C)CC3=O)Nc3[nH]n(-c4ccccc4)c(=O)c32)cc1 (configuration not stated) | 57% (inactive)
Cc1cc(C)c(S(=O)(=O)NCC2CCC(C(=O)NCCc3ccc(Cl)cc3)CC2)c(C)c1 (configuration not stated) | 18.5% (inactive)
O=C(CSc1nc2ccccc2c(=O)n1CC1CCC(C(=O)NCc2ccccc2Cl)CC1)NC1CCCC1 (configuration not stated) | 4.5% (inactive)
COC(=O)c1c(-c2cccc(C)c2)csc1NC(=O)C1CCCCC1C(=O)O (configuration not stated) | 68.9% (active)
O=S(=O)(c1ccc(-c2csc(=Nc3cccc4ccccc34)n2CCCCO)cc1)N1CCCCC1 | inactive
COc1ccc(C2/C(=C(\O)c3ccc(F)cc3)C(=O)C(=O)N2CCCCCC(=O)O)c(OC)c1 (configuration not stated) | 23.3% (inactive)
CCOC(=O)c1c(NC(=O)C2C3C=CC(C3)C2C(=O)O)sc2c1CCCCCC2 (configuration not stated) | 16.4% (inactive)
CC(=O)N1CCCc2cc(S(=O)(=O)NC(C(=O)NCc3cccs3)C(C)C)ccc21 (configuration not stated) | inactive
Cc1cc(C)c(S(=O)(=O)NCC2CCC(C(=O)NCC3CCCO3)CC2)c(C)c1 (configuration not stated) | inactive
O=C(Nc1nccs1)c1cc(N2C(=O)C3C4CCC(C4)C3C2=O)ccc1Cl (configuration not stated) | inactive
O=S(=O)(NC1CCCCCCC1)c1cccc2nsnc12 | inactive
CC1(C)CC(=O)C(C(c2cccc([N+](=O)[O-])c2)C2C(=O)CC(C)(C)CC2=O)C(=O)C1 | 78.4% (active)
CCCCCCc1cc2c3c(c(=O)oc2cc1OCC(=O)O)CCC3 | 74.7% (active)
CCCCOc1cc(OCCCC)c2c3c(c(=O)oc2c1)CCCC3 | inactive
CCOC(=O)c1c(NC(=O)C2C3C=CC(CC3)C2C(=O)O)sc2c1CCCC2 (configuration not stated) | 4.5% (inactive)
CCOC(=O)c1cnc2ccc(OCC)cc2c1N1CCCCCC1 | 25.2% (inactive)
CCCc1cc2c(=O)c(-c3ccc(C(=O)OCC)o3)coc2cc1OC(C)=O | 16.9% (inactive)
COc1ccc2nc(NC(=O)C(NS(=O)(=O)c3ccc4c(c3)CCN4C(C)=O)C(C)C)sc2c1 (configuration not stated) | inactive
CC(C)CCn1c(CN2CCN(C(c3ccccc3)c3ccccc3)CC2)nc2c1c(=O)n(C)c(=O)n2C | inactive
CC(C)Cn1cc(C(=O)NCc2ccco2)c2c3ccccc3n(C)c2c1=O | inactive

Compound | inhibition
CCOC(=O)c1c(NC(=O)C2CCCCC2C(=O)O)sc(C)c1-c1ccc(Cl)cc1 (configuration not stated) | 77.1% (active)
CCCCNC(=O)C1CCN(S(=O)(=O)N(CC(C)C)CC(C)C)CC1 | inactive
CCCOCCOC(=O)C1=C(C)NC2=C(C(=O)C(C(=O)OC)C(C)C2)C1c1cccc(OC)c1 (configuration not stated) | 37.6% (inactive)
CCOC(=O)CSc1nc2ccccc2c(=O)n1CC1CCC(C(=O)NCCc2ccccc2)CC1 (configuration not stated) | inactive
CC1(C)CC(=O)C2=C(C1)OC(N)=C(C#N)C2c1ccc(Cl)cc1 (configuration not stated) | 7.6% (inactive)
CCCOCCOC(=O)C1=C(C)NC2=C(C(=O)C(C(=O)OC)C(C)C2)C1c1ccc(N(C)C)cc1 (configuration not stated) | 78.6% (active)
COc1cc2c(C(=O)NCCc3ccc(Cl)cc3)cn(CC(C)C)c(=O)c2cc1OC | inactive
CC1CCc2c(sc(NC(=O)C3CCCCC3C(=O)O)c2C(=O)OC(C)C)C1 (configuration not stated) | 3% (inactive)
Cc1ccc(-n2c3c(c(=O)[nH]c2=O)C(NC(=O)c2ccccc2C)(C(F)(F)F)C(=O)N3)cc1 (configuration not stated) | 10.6% (inactive)
COc1ccc(OC)c(NC(=O)C(C(C)C)N2C(=O)c3ccccc3C2=O)c1 (configuration not stated) | 27.7% (inactive)
CCCOc1cc(OCCC)c2c3c(c(=O)oc2c1)CCCC3 | 7.1% (inactive)
CCOCCOC(=O)C1=C(C)NC2=C(C(=O)C(C(=O)OC)C(C)C2)C1c1ccc(OC)c(O)c1 (configuration not stated) | 23.5% (inactive)
CC1CCC(C(C)C)C(OCC(O)CN2CCC(CN3C(=O)c4cccc5cccc(c45)C3=O)CC2)C1 (configuration not stated) | 93.4% (active)
COc1cc2c(C(=O)O)cn(CC(C)C)c(=O)c2cc1OC | inactive
CC1(C)CC(=O)C2=C(C1)OC(N)=C(C#N)C2(C)C | inactive
Cc1cc(NC(=O)CSc2nc3ccccc3c(=O)n2CC2CCC(C(=O)NCCc3ccccc3)CC2)no1 (configuration not stated) | inactive
CC1(C)CC(=O)C2=C(C1)Nc1ncnn1C2c1cccc([N+](=O)[O-])c1 (configuration not stated) | inactive
CCOC(=O)c1cccc(N2C(=O)C3C(C2=O)C2C=CC3C23CC3)c1 (configuration not stated) | 5.1% (inactive)
CCOC(=O)c1c(NC(=O)C2CCCCC2C(=O)O)sc(C)c1-c1ccc(C(C)(C)C)cc1 (configuration not stated) | 29.4% (inactive)
CCN(C(=O)c1cccc(F)c1)c1ccc(C(O)(C(=O)OC)C(F)(F)F)cc1 (configuration not stated) | 85.1% (active)
CCOC(=O)C1=C(C)NC2=C(C(=O)C(C(=O)OC)C(C)C2)C1c1ccccc1OC(C)C (configuration not stated) | 10.1% (inactive)
CCOC(=O)C1=C(C)NC2=C(C(=O)C(C(=O)OC)C(C)C2)C1c1ccc(N(C)C)cc1 (configuration not stated) | 10% (inactive)
CCOC(=O)C(O)(c1ccc(N(CC)C(=O)c2cccc(F)c2)cc1)C(F)(F)F (configuration not stated) | 27.9% (inactive)

Compound | inhibition
CCOC(=O)c1cc2c(=O)n3ccccc3nc2n(CC(C)C)c1=NC(=O)c1ccc(C(F)(F)F)cc1 | inactive
CCOC(=O)C1CCC(CN(Cc2cccc(Br)c2)S(=O)(=O)c2cccc(C(F)(F)F)c2)CC1 (configuration not stated) | inactive
CCc1cc2c(=O)c(-c3nc4ccccc4n3C)c(C(F)(F)F)oc2cc1O | inactive
CC(C)C1Nc2c(C(=O)O)cccc2C(Nc2ccccc2C(=O)O)C1(C)C (configuration not stated) | 65.1% (active) and 89.9% (active)
CCSCCOC(=O)C1=C(C)NC2=C(C(=O)C(C(=O)OC)C(C)C2)C1c1cccc(F)c1 (configuration not stated) | 5.8% (inactive)
CC(C)Cn1cc(C(=O)N2CC(C)CC(C)C2)c2c3ccccc3n(C)c2c1=O (configuration not stated) | 5.3% (inactive)
CC(C)C(C(=O)O)n1c(O)c(C2=c3cc(Br)ccc3=NC2=O)sc1=S (configuration not stated) | 95.3% (active)
CCOc1cc(C2C3=C(CC(C)(C)CC3=O)OC3=C2C(=O)CC(C)(C)C3)ccc1OC(=O)c1cccc(OC)c1 | inactive
CC1(C)CC(=O)C2=C(C1)Nc1ncnn1C2c1ccc(OCc2ccccc2)cc1 (configuration not stated) | 7.5% (inactive)
COc1ccc(Oc2c(C(F)(F)F)oc3cc(OC(C)C(=O)OCCC(C)C)ccc3c2=O)cc1 (configuration not stated) | 8% (inactive)
O=C(O)c1cccc2c1NC(C(=O)O)C1CC=CC21 (configuration not stated) | 4.5% (inactive)
CCOc1cc(C2Nc3c(ccc4ccccc34)C3=C2CCCC3=O)cc(Br)c1O (configuration not stated) | inactive
CCOC(=O)C1=C(C)C2C3C(=O)N(c4cccc5ccccc45)C(=O)C3C1(C)C1C(=O)N(c3cccc4ccccc34)C(=O)C21 (configuration not stated) | 13.4% (inactive)
CC1(C)CC(=O)C(C(c2ccc3ccccc3c2)C2C(=O)CC(C)(C)CC2=O)C(=O)C1 | 80.9% (active)
COc1ccc(C(=O)NCC2(c3ccc(OC)c(OC)c3)CCCC2)cc1 | inactive
COC(=O)C1C(=O)C2=C(CC1C)NC(C)=C(C(=O)OCCOC(C)C)C2c1ccc(N(C)C)cc1 (configuration not stated) | 79.4% (active)
CC(=O)Oc1ccc2c(=O)c(Oc3ccccc3)c(C(F)(F)F)oc2c1 | 97.6% (active)
O=C(O)c1ccc([N+](=O)[O-])c2c1NC(C(=O)O)C1CC=CC21 (configuration not stated) | inactive
CCOC(=O)c1c(NC(=O)C2C3CCC(C3)C2C(=O)O)sc(C)c1-c1ccc(C(C)(C)C)cc1 (configuration not stated) | 63.6% (inactive)
CCOc1cc(C2C(C(=O)OC3CCCCCC3)=C(C)NC3=C2C(=O)CC(C)(C)C3)cc([N+](=O)[O-])c1O (configuration not stated) | 40.2% (inactive)
CCOC(=O)Oc1ccc2c(=O)c(Oc3cccc(C)c3)c(C(F)(F)F)oc2c1 | inactive
CC(C)(C)c1cc(Nc2ccccc2[N+](=O)[O-])cc(C(C)(C)C)c1O | 20.9% (inactive)
CC(C)C(C(=O)Nc1nccs1)N1C(=O)c2ccccc2C1=O (configuration not stated) | 17.3% (inactive)

Compound | inhibition
COc1ccccc1C1Nc2c(C(=O)O)cccc2C2C3CCC(C3)C12 (configuration not stated) | 20.9% (inactive)
CCCN(CCC)CCNC(=O)c1cn(CC(C)C)c(=O)c2cc(OC)c(OC)cc12 | inactive
CCOc1cc(C2C(C(=O)OC3CCCC3)=C(C)NC3=C2C(=O)C(C(=O)OC)C(C)C3)ccc1O (configuration not stated) | 15.5% (inactive)
CC(=O)N1CCc2cc(S(=O)(=O)NC(C(=O)Nc3ccccn3)C(C)C)ccc21 (configuration not stated) | inactive
COCCOC(=O)C1=C(C)NC2=C(C(=O)C(C(=O)OC)C(C)C2)C1c1cccc(O)c1 (configuration not stated) | 4.6% (inactive)
CCCOC(=O)c1c(NC(=O)C2CCCCC2C(=O)O)sc2c1CCC(C)C2 (configuration not stated) | 23.4% (inactive)
C=C(C)Cn1c(SCC(=O)c2ccccc2)nc2c(c1=O)C1(CCCC1)Cc1ccccc1-2 | inactive
CCCc1cc(=O)oc2cc(OC(C)=O)ccc12 | 17.6% (inactive)
CSc1nc(OCC(=O)c2ccc(Cl)cc2)c2c3c(sc2n1)CCCC3 | inactive
O=C(NC1(C(F)(F)F)C(=O)Nc2c1c(=O)[nH]c(=O)n2-c1ccc(F)cc1)c1ccccc1Cl (configuration not stated) | 11% (inactive)
O=c1c(Oc2ccccc2)c(C(F)(F)F)oc2cc(O)ccc12 | 46.2% (inactive)
CC(=O)N1CCCc2cc(S(=O)(=O)NC(C(=O)Nc3nc4ccc(C)cc4s3)C(C)C)ccc21 (configuration not stated) | inactive
CCOC(=O)c1cnc2cc(Cl)c(OC)cc2c1NCCC1=CCCCC1 | 0.9% (inactive)
COc1ccc(OC)c(C2/C(=C(/O)c3ccc(C)cc3)C(=O)C(=O)N2CC(C)C)c1 (configuration not stated) | 86.7% (active)
COc1ccc(N(CC(=O)N2CC3CC(C2)c2cccc(=O)n2C3)S(=O)(=O)c2c(C)noc2C)cc1 (configuration not stated) | inactive
CCOc1cc2c(C(=O)O)cn(CC(C)C)c(=O)c2cc1OCC | 70% (active)
CCOCCOC(=O)C1=C(C)NC2=C(C(=O)C(C(=O)OC)C(C)C2)C1c1cccc(Cl)c1 (configuration not stated) | 30.9% (inactive)
CC1(C)CC(=O)C2=C(C1)Nc1[nH]n(-c3ccccc3)c(=O)c1C2c1ccccc1F (configuration not stated) | 55.8% (inactive)
Cc1cc(NC(=O)C2CCCCC2C(=O)O)nn1Cc1ccc(Cl)cc1 (configuration not stated) | 3% (inactive)
CCOC(=O)c1c(NC(=O)C2C3CCC(C3=C(C)C)C2C(=O)O)sc2c1CCCCCCC2 (configuration not stated) | 95.1% (active)
CCOC(=O)c1ccc(-c2c(C(F)(F)F)oc3cc(O)c(CC)cc3c2=O)o1 | 79.1% (active)
O=C(O)C1CCCCC1C(=O)N1CCN(C/C=C/c2ccccc2)CC1 (configuration not stated) | inactive
CC1(C)CC(=O)C2=C(C1)Nc1[nH]n(-c3ccccc3)c(=O)c1C2c1cccs1 (configuration not stated) | 50.9% (inactive)

— PubChem BioAssay AID362 (NMMLSC, 2006)
